# Laboratory results from PubChem BioAssay (NCI).
# “And” between values parts separate entries of the source, which are not always exact repeats. Equal values may be shown once. This is part of a sample that, as a whole, favours compounds with a hit. Of some 79,000 tested, about 15% had one in any assay. The source made the active and inactive calls. No stated cut-off is given here; in the data, active means growth inhibition above about 70%; inactive means the rest. *1 amine or outer side, *2 acyl side, *3 side chain or, on linkers, in order; H or OH if unused. Where a SMILES comes first, the peptide text is derived from it. Bridges are numbered along the chain shown (N, C = ends). Roman numbers before positions name the chains, in order. [ ]: non-standard residue; d: D form. Actinocin(9to1) = Cc1c2oc3c(C)ccc(C(=O)[*:1])c3nc-2c(C(=O)[*:2])c(N)c1=O; NMeY = CN[CH](Cc1ccc(O)cc1)C(=O)O; Sar = CNCC(=O)O
# Assay: NCI Yeast Anticancer Drug Screen. Data for the mlh1 rad18 strain (AID 175)
# Details: S. cerevisiae mlh1 rad18 strain growth inhibition; at 50.0 µM; stronger effect = higher value
# Outline: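 Yeast w/ defined DNA-repair lesions; compound exposure; growth vs vehicle controls → % inhibition.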
row,Structure (SMILES),growth inhibition
1,O=C(OC(=C(c1ccccc1)c1ccccc1)c1ccccc1)c1ccccc1,11.2% (inactive) and 20.4% (inactive)
2,Cc1ccc(N(O)C(C)(C)C)cc1,9.15% (inactive) and -11.9% (inactive)
3,"Cc1c2oc3c(C)ccc(C(=O)NC4C(=O)NC(C(C)C)C(=O)N5CCCC5C(=O)N(C)CC(=O)N(C)C(Cc5ccc(O)cc5)C(=O)OC4C)c3nc-2c(C(=O)NC2C(=O)NC(C(C)C)C(=O)N3CCCC3C(=O)N(C)CC(=O)N(C)C(Cc3ccc(O)cc3)C(=O)OC2C)c(N)c1=O (stereo not given) (I: TVP[Sar][NMeY] / II: TVP[Sar][NMeY]; ester I:1-I:C, II:1-II:C; linker I:N-II:N via Actinocin(9to1); configuration not given here)",-25.1% (inactive) and -32.2% (inactive)
4,CC(O)C(O)C(O)C(O)CO (stereo not given),0.15% (inactive) and -4.05% (inactive)
5,Cc1ccc2ccccc2[n+]1C,-5.4% (inactive) and -20.4% (inactive)
